Screen size: about 52,000 sequences; about 210 (0.4%) were called active. The entries come from a sample that favours actives as a whole. Values without a mark were called inactive.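 How the source made its calls: active means gene whose silencing raises cell survival under the drug, median off-target-corrected z-score across its silencing RNAs 2 or more; inactive means the rest.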
experiment: Resistance to Poly (ADP-Ribose) Polymerase inhibitor: Gene Identification via Genome-wide siRNA Screen; conditions: mouse BRCA2 R2336H ES cells, olaparib, CellTiter-Glo viability; hits give high values
How it was run: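 Mouse BRCA2 R2336H ES cells were reverse-transfected with siRNA (20 nM final), treated at 48 h with 500 nM olaparib, and read by CellTiter-Glo after 72 h. Scores: MAD-based z per siRNA, median per gene, seed off-target correction.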

Sequence | z-score
GGCGCAUGUUUCCAGCAAUTT against Tbx18 | 1.87
GGUCUCAAUCAGAGUUACATT against D430030K24Rik | 1.08 (active)
GCCUCCACAUAGCUUCAACTT against 1110030H02Rik | 1.14
CCUGAAUUACCUCAUAUAUTT against Stat5b | 0.922
CCCUAGAAUGGGAAUGUCATT against C030022K24Rik | 0.313
GGUUGCACUUUUUCAUAGUTT against Bcl2l2 | 2.83 (active)
GGACUGCUAUGGGUCUUCATT against Clk3 | -1.64
GGAUUGCUGUGCCUUAUGATT against 2010004A03Rik | 0.503
UUGUCCUGGUCUCCUAUGCTT against Olfr141 | -1.98
GUUGAGGAUAACAUUGAACTT against MGC102419 | -0.623
GGACAGAGUUCGAUCGACUTT against BC021523 | -0.107
GAAAUCAUCCUGCCCAAAGTT against Vax1 | 0.607
GGAUCACAGCGAUUAUUGATT against D630028G08Rik | -0.512
GGUGCUAGUGUAUGAAUUATT against 9830109N13Rik | 2.24
CCAGCACUCAAUCCUGUAATT against Olfr305 | -1.73
GGUUAGGUUGAUGAAUAAGTT against Eif4ebp2 | -0.495
GGCCCUUCCCAAAGUAUUATT against Mup3 | 0.32
GGUAGUGUUAACUAUAUGGTT against Hmgb3 | 1.85 (active)
CCAUGAUCAAGAUUGUGCUTT against Slc29a1 | -0.707
GGGUCCCUAAGCAUGUUCCTT against Slfn10 | 1.48
CCACCAGACUCAUAUUAACTT against LOC433501 | -0.496
GCCCGCUCUCGGAUUUUGATT against Htr1b | 2.87 (active)
GUCAUCAAACUAGGUGCUGTT against Olfr584 | 5.09 (active)
GCAAUGGUUGGUUCAAUAATT against 5730427C23Rik | -1.47
GGAGUGAAAUUUACUGGGUTT against Hdgfrp3 | 1.78
CCAACUUUCUCUUAGGAAATT against Gm580 | 0.9
CCCACAAGGUUAAGAUAUATT against Col14a1 | 0.22

Sequence | z-score
GGAACAGGAAUAACAUGACTT against V1re9 | 1.65
GCGAGUUGGAAUUGAGAUCTT against Casp8 | 0.155
GGAUUUUUCUUUUGAGCGATT against Figf | -0.866
CGAUUUCAGCUUAAAGCACTT against Lmo3 | 1.44
GCACACCCAAUGCUCUAAGTT against Mare | 0.284
GGAAUCCAUGCAGAAAUAATT against Pcdhga6 | 1.54
GGUCAUAGGUACGUAUCCGTT against 6430529G09Rik | -0.0313
GGUUAAAGAAGCCAUGAAATT against Olfr480 | 1.26
GGAUGCUCUCUUAAAUGGATT against AI595338 | -0.0806
GGCAAAGAUCGCAUCUUAATT against Eif2c2 | 0.222
GCCCAAUAUACUCUAAGGGTT against Cdh20 | 0.338
GGAAUUUUUGGACAAAGUATT against Grid2 | -3.07 (active)
AUGUGAUAGUGCCCAGCCUTT against Olfr884 | 1.48
GGCCAUUAACAGCAGUCUGTT against Kifc1 | -2.66
GGCUCAAGGACAGAUGAUGTT against Tra1 | -0.94
GGUGAAACUGAAUAAAAUCTT against 4931406C07Rik | 1.09
GGAUAUCAAAGACAAAGCATT against 3100002B05Rik | 0.612
GGGCUAUAACCCUGAAGAUTT against Rarg | 1.67 (active)
CCGAAAUAAGGCUAGCUCATT against Rfxdc1 | 1.33
GCGAACAGAAAAGACCAAUTT against Col4a5 | 1.11
CCUUCAUUUAUUCUACGAGTT against LOC244556 | 0.476
GGAUGAUUUCCAGAGAGUATT against Rdh5 | -1.33
GGUCUUUUGGAAUCUCUGGTT against Crip3 | 1.26 (active)
GGGACCCUUCUACAAAAACTT against Pias3 | 2.3 (active)
GGCCUCCCUACUUGAAGACTT against Crip3 | 1.71 (active)
GCGCAAAGGUGAAACGUAGTT against E030011O05Rik | -0.0435
GCUUUAGAUACGUGAUUAGTT against 5830417C01Rik | -1.26

Sequence | z-score
GCUGAGAGAAAGGUUCACATT against Tube1 | -1.3
GCCAAUGAUGUAGCAAAUUTT against Slc20a1 | 2.1 (active)
GGUGAAAACCCUAACAGUCTT against A130007F10Rik | 0.653
GGCCAAUUUGAAUAAUCUATT against Zfp119 | 0.0816
GUCUCUCUUUUAACAUGCUTT against Ceacam13 | 2.49
GGCAAGAGAAUUCAGAUCUTT against Slc5a1 | 2.6
GGUGAUCCUCAUCAUCAGUTT against 2400010G15Rik | 2.76 (active)
CCCAAUAAAACUUCCGGGATT against BC021608 | 0.531
GGAGUUGAUCAAGACAGAGTT against S100a5 | -0.443
GCCCUCAGGUGGUUCUUAATT against C030036P15Rik | -1.76
CCAUCUGAUUUCUUUCCAGTT against MGC78233 | -0.642
GGGUUAUACCAAGUCCAUUTT against Mapk1 | 3.33 (active)
GCAUUUCUUUCUUGCCUUCTT against Olfr1276 | 0.613
CCCACCUAGGUUCAUCCCATT against Fath | 2.93 (active)
GCUUACAUCCAAGCCGUCUTT against 4931440B09Rik | 1.71
GGACAUAAAAAUACGCCAGTT against Hsf1 | 3.22
GGAAGAGAUGGAAUUAUUGTT against Sh3bp5 | -0.737
GCCCAAACUCAAGCAAGUCTT against Trpm3 | -2.79
GGACAUAAGUGACAGACAUTT against Chrnb2 | -1.32 (active)
AUUCUGAACACUCCUCGGATT against C630041L24Rik | -0.69
GCAAGGUGCACCUAAAGCATT against Egr4 | -2.04
CCUUAAUAAACUAUGCUGCTT against 2810439M11Rik | -1.83
CCCUUCACAACUUCUUAAUTT against Olfr872 | 0.609
GGAAUCGUCUGAGAAAUUCTT against Lgmn | 0.618
GGAUUUCCUGGAAAAUUCCTT against Siat8a | 0.62
GGCCAACUGAUUAAGAAACTT against Chrnb1 | 2.28 (active)
GGAUUGAGCUACAAGAAUATT against E330016A19Rik | -0.0566

Sequence | z-score
CCACUUUUAAAGGAAUGUGTT against Ncoa1 | -0.0128
GGUGGUCUAAGUCCUGACATT against Hmx1 | -0.564
GGGACUUCUUGUGAAUGGATT against Mobp | -0.971
GGCAUUUGAAGAUGUUUCUTT against Hmgb3 | 1.56 (active)
GGCUUUGUGCUAAAAAAAATT against Pgm2l1 | 0.12
GCUAUCAACAAUCUUCGAATT against Azi1 | 0.37
GGGAUCAUUAAACUUUUCCTT against Taf11 | 0.894
GCCUCUUUGAUAGCAAAAGTT against Cct6a | 0.0125
CCUCGUUCCUAUCAUUAACTT against Sdccag8 | 0.858
CGAAGCUAAAGGAUAUAGATT against 1110025H10Rik | 0.236
GGCCCAUUGAUCUGUGAUATT against Klk8 | -0.338
GGGAGAUCUUUAAGAGAAATT against Tcfap2a | -0.65
CCGACGUGCAUGGAGAAAATT against 1700030J22Rik | -1.71
GGUAUCAAGUGCAGAAUGUTT against Slc37a1 | 1.99 (active)
GGCCUCCAGAAACAACUCGTT against Ndst2 | 1.44
GCCUGGAUUCAGAAGCUACTT against Ugt1a1 | 0.72
GGAUUUCGACAAUAUGAAGTT against Chrnb2 | 2.24 (active)
GGAUGUGGCUGCUUUGAAGTT against Wbscr27 | 0.123
GGAGAUGGUUGGAUCAUUCTT against D10Ertd610e | 0.642
GGGCUAAAGUUGAUAAUAATT against Psmc3 | -3.32
CCAAACUUACAAAUAUGCGTT against Sgpp1 | 3.3 (active)
GGUACUGGAGAAAGUCAAGTT against Pik4cb | 0.097
GGCGAAGGUGUAGAAUCUCTT against A830094I09Rik | 2.23 (active)
GGAAGAAAUAGAUGAGAAUTT against Tnmd | 0.737
